For 19 molecules, growth inhibition, inhibition and outcome results are on record in PubChem BioAssay.

Test [1] in a line: antimalarial activity against Dd2 strain (AID 2302;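 active means growth inhibition above 50% at the single 2 µM test dose, taken to imply half-maximal potency below 2 µM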;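 further: 0% = DMSO untreated growth and 100% = chloroquine plus artemisinin killed control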). Particulars: P. falciparum Dd2 in RBCs, LDH growth readout, 72 h; at 2 µM; stronger effect = higher value.
A short description of test [2]: human hepatoma cell viability loss – ATP luminescence, cytotoxicity control for P. falciparum antimalarial project, primary screen (AID 2303;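 active means inhibition above 50%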;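 further: 0% = DMSO wells and 100% = digitonin-killed cells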). Particulars: HepG2 viability, 24-48 h, at 10 µM, stronger effect = higher value.
Test [3] addresses L-lactate dehydrogenase (Plasmodium falciparum (isolate CDC / Honduras)) (UniProt Q27743). Description: PfLDH activity inhibition – cell lysate, 3D7 strain, counter-screen for P. falciparum growth inhibition project (AID 2304).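 Further: 0% = vehicle and 100% = reference inhibitor.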 Conditions: P. falciparum 3D7 crude extract, LDH APAD/NBT absorbance; at 2 µM; stronger effect = higher value. In general terms: Counterscreens check selectivity or assay interference.

Test [4] can be described thus: inhibition of 3D7 malaria parasite growth – strain 3D7 (AID 2306).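 Further: 0% = DMSO wells and 100% = chloroquine plus artemisinin control wells.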 Particulars: P. falciparum 3D7 erythrocytic growth, LDH absorbance, 72 h; at 2 µM; stronger effect = higher value.
Test [5] addresses Calcium-dependent protein kinase 1 (Plasmodium falciparum (isolate 3D7)) (UniProt P62344). The test can be described thus: PfCDPK1 kinase inhibitors, biochemical, TCAMS library (AID 1159585; cut-off not given, nearly all actives have IC50 up to about 0.98 µM;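 further: inhibitors leave more ATP so luminescence rises with inhibition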). Conditions: recombinant PfCDPK1, Kinase-Glo ATP depletion luminescence.
Test [6] addresses Plasmodium falciparum protein kinase 6 (PK6, PF3D7_1337100) (UniProt Q8IDW1). The test can be described thus: PfPK6 kinase inhibitors, biochemical, TCAMS library (AID 1159586). Particulars: recombinant PfPK6, Kinase-Glo ATP depletion luminescence.
The target in test [7] is Protein kinase 7 (PK7), Plasmodium falciparum 3D7 (PF3D7_0213400) (UniProt Q7YTF7). The test can be described thus: inhibition of Plasmodium PK7 catalytic activity – biochemical, TCAMS antimalarial set, Kinase-Glo luminescence (AID 1159587). Conditions: recombinant PfPK7, Kinase-Glo ATP depletion luminescence. A general note: In Kinase-Glo more light means more ATP remaining.
Protein kinase 7 (PK7), Plasmodium falciparum 3D7 (PF3D7_0213400), sequence (Q7YTF7 1-343): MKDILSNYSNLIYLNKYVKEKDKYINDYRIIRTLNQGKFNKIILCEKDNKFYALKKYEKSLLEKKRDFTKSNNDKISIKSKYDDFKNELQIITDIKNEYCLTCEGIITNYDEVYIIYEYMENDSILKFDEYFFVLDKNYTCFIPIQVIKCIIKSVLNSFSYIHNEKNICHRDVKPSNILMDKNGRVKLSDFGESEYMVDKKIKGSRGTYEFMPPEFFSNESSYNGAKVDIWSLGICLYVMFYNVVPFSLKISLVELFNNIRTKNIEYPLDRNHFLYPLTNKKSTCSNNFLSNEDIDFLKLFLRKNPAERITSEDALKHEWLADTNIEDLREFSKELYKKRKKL

Test [8] addresses Calcium-dependent protein kinase 4 (Plasmodium falciparum (isolate 3D7)) (UniProt Q8IBS5). Description: PfCDPK4 kinase inhibitors, biochemical, TCAMS library (AID 1159588; cut-off not given, nearly all actives have IC50 up to about 0.91 µM). Conditions: recombinant PfCDPK4, Kinase-Glo ATP depletion luminescence.

SMILES strings stand for the structures. Unmarked numbers belong to inactive results. For some assays here: Potency and affinity values are given separately. The source made the active and inactive calls. Unless noted, how the calls were made is not given here.

As a reminder, the inhibition is the relative decrease from the control value, in per cent.

Calcium-dependent protein kinase 4 (Plasmodium falciparum (isolate 3D7)), sequence (Q8IBS5 whole entry, looked up): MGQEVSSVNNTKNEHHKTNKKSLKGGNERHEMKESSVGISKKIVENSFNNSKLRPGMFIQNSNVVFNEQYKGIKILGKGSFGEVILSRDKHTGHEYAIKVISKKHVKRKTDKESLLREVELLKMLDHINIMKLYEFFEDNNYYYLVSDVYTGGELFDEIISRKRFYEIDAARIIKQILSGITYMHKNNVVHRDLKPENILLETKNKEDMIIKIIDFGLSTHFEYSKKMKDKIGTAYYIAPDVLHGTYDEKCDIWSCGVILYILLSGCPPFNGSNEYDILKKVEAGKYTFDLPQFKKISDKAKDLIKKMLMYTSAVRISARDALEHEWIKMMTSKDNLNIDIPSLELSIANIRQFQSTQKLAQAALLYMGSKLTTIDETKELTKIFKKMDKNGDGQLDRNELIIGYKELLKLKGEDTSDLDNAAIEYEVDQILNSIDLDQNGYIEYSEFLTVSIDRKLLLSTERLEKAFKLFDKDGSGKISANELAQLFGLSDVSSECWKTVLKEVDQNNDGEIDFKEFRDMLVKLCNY
L-lactate dehydrogenase (Plasmodium falciparum (isolate CDC / Honduras)), sequence (Q27743 whole entry, looked up): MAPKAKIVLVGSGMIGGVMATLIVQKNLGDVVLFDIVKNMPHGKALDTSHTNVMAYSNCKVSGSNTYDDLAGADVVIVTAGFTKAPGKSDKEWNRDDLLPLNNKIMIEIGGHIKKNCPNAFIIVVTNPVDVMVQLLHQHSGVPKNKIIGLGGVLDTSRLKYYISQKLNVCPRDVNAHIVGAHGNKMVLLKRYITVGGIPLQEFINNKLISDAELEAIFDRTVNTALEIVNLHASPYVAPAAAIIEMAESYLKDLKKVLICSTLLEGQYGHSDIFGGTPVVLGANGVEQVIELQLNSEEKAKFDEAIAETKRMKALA
Calcium-dependent protein kinase 1 (Plasmodium falciparum (isolate 3D7)), sequence (P62344 whole entry, looked up): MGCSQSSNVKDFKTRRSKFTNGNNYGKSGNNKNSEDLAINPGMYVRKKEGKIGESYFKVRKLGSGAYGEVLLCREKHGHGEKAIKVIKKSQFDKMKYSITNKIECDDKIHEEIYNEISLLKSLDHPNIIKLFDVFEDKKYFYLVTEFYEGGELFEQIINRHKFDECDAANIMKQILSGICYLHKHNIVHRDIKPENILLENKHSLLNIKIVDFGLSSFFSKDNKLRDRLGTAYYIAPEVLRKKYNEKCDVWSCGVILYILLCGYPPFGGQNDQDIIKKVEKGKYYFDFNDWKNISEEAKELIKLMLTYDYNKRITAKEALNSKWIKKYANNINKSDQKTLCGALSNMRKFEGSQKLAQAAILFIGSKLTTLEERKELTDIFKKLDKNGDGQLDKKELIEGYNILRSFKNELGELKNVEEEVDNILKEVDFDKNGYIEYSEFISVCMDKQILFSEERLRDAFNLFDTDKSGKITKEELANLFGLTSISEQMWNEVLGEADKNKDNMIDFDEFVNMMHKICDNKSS
Plasmodium falciparum protein kinase 6 (PK6, PF3D7_1337100), sequence (Q8IDW1 1-305): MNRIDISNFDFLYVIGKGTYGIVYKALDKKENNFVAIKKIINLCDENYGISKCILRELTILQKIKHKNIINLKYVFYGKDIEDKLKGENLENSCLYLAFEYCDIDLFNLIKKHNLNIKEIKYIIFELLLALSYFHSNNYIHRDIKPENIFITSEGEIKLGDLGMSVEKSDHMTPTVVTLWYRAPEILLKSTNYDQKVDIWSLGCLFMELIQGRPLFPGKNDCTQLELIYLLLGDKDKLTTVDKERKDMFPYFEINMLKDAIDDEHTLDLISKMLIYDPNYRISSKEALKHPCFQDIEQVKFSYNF

`CCOc1cc(C)ccc1C1CCN(CCCCNC(=O)c2ccc(-c3ccc(Cl)cn3)cc2)CC1`: the growth inhibition is 8% in test [1] and 94% (active) in test [4]. Further, the inhibition in test [2] was 19%; in test [3] it was -6%. Besides, the outcome in test [5], in test [6], in test [7] and in test [8] was inactive.

Consider `N#Cc1cc([N+](=O)[O-])ccc1-n1nc(-c2cccc(Cl)c2)n(CC2CCCO2)c1=S` (configuration not stated), for which the results for the growth inhibition in test [1] and in test [4] were 89% (active) and 91% (active), respectively. The figures for the inhibition in test [2] and in test [3] were 0% and -2%, respectively. In addition, the outcome in test [5], in test [6], in test [7] and in test [8] was inactive.

For `CC(C)(C)COc1ccc2c(N)n[nH]c2c1`, the results for the growth inhibition in test [1] and in test [4] were 8% and 90% (active), respectively. Besides, the inhibition in test [2] is 31%; in test [3], 4%. The outcome in test [5], in test [6], in test [7] and in test [8] was inactive.

On to `O=C(Nc1ccc([N+](=O)[O-])cc1)Nc1cc(OCC(F)(F)F)cc(OCC(F)(F)F)c1`, for which the growth inhibition in test [1] and in test [4] was 100% (active) each time. Moreover, the results for the inhibition in test [2] and in test [3] were 71% (active) and 5%, respectively. Moreover, the outcome in test [5], in test [6], in test [7] and in test [8] was inactive.

With `COc1c(CNCCCCCCNCc2c(OC)c(OC)c3ccccc3c2OC)c(OC)c2ccccc2c1OC`, the growth inhibition was 98% (active) in test [1] and 96% (active) in test [4]. In addition, the inhibition in test [2] was 100% (active); in test [3], -2%. The outcome in test [5], in test [6], in test [7] and in test [8] was inactive.

Take `CN1CCCCC1CCc1cc(C(=O)Nc2ccc(-c3ccc(O)cc3)cc2)ccc1O` (configuration not stated): the growth inhibition in test [1] is 11%; in test [4], 91% (active). For the same molecule, the results for the inhibition in test [2] and in test [3] were 6% and 3%, respectively. Further, the outcome in test [5], in test [6], in test [7] and in test [8] was inactive.

On to `CN(C)CCCOc1cccc(NC(=O)Nc2ccc(Cl)c(Cl)c2)c1`, for which the growth inhibition in test [1] was 8%; in test [4] it was 90% (active). Besides, the values for the inhibition in test [2] and in test [3] were 6% and -1%, respectively. In addition, the result in test [5], in test [6], in test [7] and in test [8] was inactive.

With `COc1c(C2CCN(CCCCNC(=O)c3ccc(-c4ccc(NC(=O)C(F)(F)F)cc4)cc3)CC2)ccc2c1CCCC2`, the growth inhibition in test [1] is 33%; in test [4] it was 86% (active). The inhibition is 95% (active) in test [2] and 8% in test [3]. The outcome in test [5], in test [6], in test [7] and in test [8] was inactive.

For the molecule `c1cncc(-c2cc(N3CCc4ccccc4C3)nc(-c3ccncc3)n2)c1`, the growth inhibition in test [1] and in test [4] was 100% (active) throughout. The inhibition in test [2] was 56% (active); in test [3] it was -5%. The result in test [5], in test [6], in test [7] and in test [8] was inactive.

With `O=C(NCc1ccc(F)cc1)Nc1ccc(-c2cccc(-c3nc4ccc(C(F)(F)F)cc4[nH]3)c2)cc1`, the growth inhibition in test [1] is 92% (active); in test [4], 101% (active). For the same molecule, the figures for the inhibition in test [2] and in test [3] were 41% and 3%, respectively. For the same molecule, the result in test [5], in test [6], in test [7] and in test [8] was inactive.

For `Nc1c(C(=O)NCCCCN2CCN(c3nsc4ccccc34)CC2)sc2ccccc12`, the figures for the growth inhibition in test [1] and in test [4] were -6% and 86% (active), respectively. The inhibition in test [2] is 26%; in test [3] it was -5%. The outcome in test [5], in test [6], in test [7] and in test [8] was inactive.

Regarding `CC(CCc1ccc(OCc2ccccc2)cc1)NCC(O)c1ccccc1` (configuration not stated), the growth inhibition in test [1] is 72% (active); in test [4], 86% (active). The inhibition is 9% in test [2] and -1% in test [3]. The result in test [5], in test [6], in test [7] and in test [8] was inactive.

As to `COCCn1ccc2c3c(N)nc(N)nc3ccc21`, the growth inhibition in test [1] is 29%; in test [4], 93% (active). Moreover, the inhibition was 43% in test [2] and -2% in test [3]. Besides, the result in test [5], in test [6], in test [7] and in test [8] was inactive.

As to `Cc1cccc2[nH]c(-c3cccc(-c4cccc(CNCc5ccc(S(C)(=O)=O)cc5)c4)c3)nc12`, the values for the growth inhibition in test [1] and in test [4] were 66% (active) and 100% (active), respectively. Also, the inhibition is 13% in test [2] and 0% in test [3]. Also, the result in test [5], in test [6], in test [7] and in test [8] was inactive.

In the case of `COc1ccc2nccc([C@@H](O)CN3CCC(NC(=O)/C=C/c4ccc5ccccc5n4)CC3)c2c1`, the growth inhibition in test [1] is 9%; in test [4], 91% (active). In addition, the values for the inhibition in test [2] and in test [3] were 12% and 1%, respectively. Moreover, the outcome in test [5], in test [6], in test [7] and in test [8] was inactive.

With `NC(N)=NN=CC(=O)Nc1cc([N+](=O)[O-])cc([N+](=O)[O-])c1`, the results for the growth inhibition in test [1] and in test [4] were -2% and 100% (active), respectively. In addition, the figures for the inhibition in test [2] and in test [3] were -5% and -4%, respectively. Further, the outcome in test [5], in test [6], in test [7] and in test [8] was inactive.

On to `Cc1cc(C(F)(F)F)n2nc(C(=O)N(C)Cc3cncn3Cc3ccc(F)cc3)cc2n1`, for which the growth inhibition is 96% (active) in test [1] and 101% (active) in test [4]. Moreover, the results for the inhibition in test [2] and in test [3] were -1% and 0%, respectively. The result in test [5], in test [6], in test [7] and in test [8] was inactive.

Regarding `CC(=O)Nc1nc(C(=O)Nc2ccc(-c3cccc(-c4nc5ccc(F)cc5[nH]4)c3)cc2)cs1`, the growth inhibition in test [1] is 29%; in test [4] it was 94% (active). In addition, the inhibition in test [2] was 86% (active); in test [3], -7%. The result in test [5], in test [6], in test [7] and in test [8] was inactive.

Take `Nc1nc(-c2ccccn2)nc(-n2nc(-c3cccc(C(F)(F)F)c3)cc2N)n1`: the figures for the growth inhibition in test [1] and in test [4] were 74% (active) and 87% (active), respectively. The figures for the inhibition in test [2] and in test [3] were 14% and -5%, respectively. Besides, the outcome in test [5], in test [6], in test [7] and in test [8] was inactive.
